Shown are actives, neighbours in structure and some others; about 1.7% of the full set was active somewhere.
CTSL1 counter: blocks F. hepatica cathepsin L1 in PFM18AAP counter-screen; recombinant F. hepatica cathepsin L1, Z-Leu-Arg-MCA fluorescence; inhibition, % at 5.96 µM; AID 1906; 0.49% of 300,000 active;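 active = inhibition above the mean of all tested compounds plus 3 SD, set per screening campaign, cut at about 17% in these data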;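 note: 0% = plate median of test compound wells and 100% = 1 µM Z-Phe-Ala-diazomethylketone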
LANA-H2A inh: blocks KSHV LANA binding to histone H2A/H2B; Q9QR71; cell-free LANA-H2A/H2B peptide, fluorescence polarization; inhibition, % (test concentration not listed); 0.6% of 320,000 active; in the data active = inhibition mostly above about 10%, no sharp cut-off; inactive = mostly below about 6.7%
HTR2A ag: mouse HTR2A agonism via beta-arrestin recruitment | P35363 | CHO-K1 mHTR2A beta-arrestin complementation, luminescence; percent of 30 µM serotonin response | activation, % at 7.6 µM | 0.66% of 360,000 active;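 active = activation above a run cutoff, the mean activation of all tested compounds plus 3 SD, cut at about 14% in these data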;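 note: 0% = plate median of compound wells and 100% = 30 µM serotonin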
HDAC3 inh: blocks human histone deacetylase 3 | inhibition, % at 8.3 µM | O15379 | recombinant HDAC3, fluorogenic peptide/trypsin coupled, fluorescence | 0.15% of 320,000 active | AID 2718; in the data active = inhibition above about 26%, passing the limit was not always enough; inconclusive = no clear call, values can overlap the other calls
Target sequence (O15379 whole entry, looked up): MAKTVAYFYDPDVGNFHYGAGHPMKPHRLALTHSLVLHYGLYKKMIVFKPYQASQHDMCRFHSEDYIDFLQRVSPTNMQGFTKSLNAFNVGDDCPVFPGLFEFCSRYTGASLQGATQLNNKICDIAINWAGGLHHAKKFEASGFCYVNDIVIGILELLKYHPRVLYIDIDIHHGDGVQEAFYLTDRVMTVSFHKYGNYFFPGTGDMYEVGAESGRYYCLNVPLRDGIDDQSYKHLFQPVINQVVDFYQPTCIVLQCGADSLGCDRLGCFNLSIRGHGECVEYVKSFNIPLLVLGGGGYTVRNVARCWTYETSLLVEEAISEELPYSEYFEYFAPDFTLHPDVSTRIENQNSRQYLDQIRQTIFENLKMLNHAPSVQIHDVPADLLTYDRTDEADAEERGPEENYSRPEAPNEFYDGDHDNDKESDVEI
OPRM1 ag: counter-screen for mouse HTR2A agonists: human mu opioid receptor agonists | activation, % at 9.3 µM | U2OS OPRM1 beta-arrestin PathHunter, luminescence; DMSO 0%, DAMGO 9.3 µM 100% | shares compounds with HTR2A ag | 5.3% of 2,300 active;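 active = mean activation above the mean of DMSO-only wells plus 3 SD, cut at about 0.5% in these data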
HTR2A ag conf: confirmation of mouse HTR2A serotonin receptor agonists | shares compounds with HTR2A ag | AID 624381 | CHO-K1 PathHunter beta-arrestin recruitment, luminescence; DMSO 0%, 30 µM serotonin 100% | activation, % at 7.6 µM | 19% of 2,300 active;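 active = mean activation across triplicates above the hit threshold derived in the original primary screen, cut at about 15% in these data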
Starred values were filed as active, the others as inactive; i = inactive; ? = inconclusive; · = no result shown.

SMILES	CTSL1 counter	LANA-H2A inh	HTR2A ag	HDAC3 inh	OPRM1 ag	HTR2A ag conf
O=C(NCC1CCCN(C2Cc3ccccc3C2)C1)c1cccs1 (configuration not stated)	-5	-2	19*	0	0	15*
CCC1CCCN1Cn1cnc2c([nH]c3ccc(C)cc32)c1=O (configuration not stated)	-3	2	6	-32	·	·
COc1ccccc1CNC(=O)C1CCN(S(=O)(=O)N2CCCCC2)CC1	1	-6	4	-7	·	·
NCCc1nc(-c2ccccc2)cs1	-1	-7	35*	-2	-1	14
O=C(CSc1nc2ccccc2c(=O)n1CCCN1CCOCC1)Nc1ccc(F)c(Cl)c1	·	-4	-9	-11	·	·
Cc1cccc(C)c1OCC(O)CN1CCN(c2ccccc2)CC1 (configuration not stated)	2	-3	15*	6	0	61*
CCOc1cc(CNC2CCCC2)cc(Cl)c1OCc1ccc(F)cc1	2	4	12	3	·	·
CC(=O)c1cc(C(=O)N2CCc3c([nH]c4ccccc34)C2C2CCCCC2)[nH]n1 (configuration not stated)	-1	0	-11	4	·	·
Cc1nc(C)n(CC(C)C(=O)N2CCN(S(=O)(=O)c3ccccc3)CC2)n1 (configuration not stated)	-1	-2	-7	-12	·	·
COCCCNCCOCCSc1ccc(Cl)cc1	0	·	-1	·	·	·
C/C(CC(=O)Nc1ccc(N(C)C)cc1)=N\NC(=O)c1ccccc1Cl	·	·	16*	·	0.9*	3
COc1cc(OC)c(NC(=O)c2cncn2-c2ccc(F)cc2)cc1Cl	4	8	15*	1	0	2
COc1ccc(NC(=O)N(C)C[C@H]2OCCCC[C@H](C)Oc3ccc(NC(=O)Nc4ccc5c(c4)OCO5)cc3C(=O)N([C@@H](C)CO)C[C@@H]2C)cc1	·	·	5	·	·	·
COc1ccc2c(c1OC)C(=O)OC2	0	4	-3	1	·	·
CCCN1C(=O)/C(=C/c2ccc(N3CCCC3)c(C)c2)NC1=S	1	-22	17*	3	0	9
CCOc1ccc(OCCC(=O)OCC(=O)Nc2ccc3c(c2)OCCO3)cc1	-12	5	13	7	·	·
CCOC(=O)c1nc(C)sc1-c1ccnn1S(=O)(=O)c1ccc(C)cc1	0	1	-4	1	·	·
CCOC(=O)[C@H]1[C@H]2COc3ccc(Cl)cc3[C@@H]2N2C(=O)c3ccc(Cl)cc3NC(=O)[C@@]12C	2	5	2	6	·	·
O=C(c1cc2nc(-c3ccco3)cc(C(F)(F)F)n2n1)N1CCCc2ccccc21	1	-1	23*	1	-1	-2
Cc1ccc(C(C(=O)NCc2ccccc2)N(C(=O)c2csnn2)C2CC2)cc1 (configuration not stated)	-2	1	19*	-16	-1	-3
O=C(Nc1ccccc1F)c1ccc(CN2CCN(c3ccccc3)CC2)cc1	4	4	20*	1	0.8*	95*
COC(=O)C(C)Sc1nnc(Cc2cc(=O)[nH]c(=O)[nH]2)n1-c1cc(C)ccc1C (configuration not stated)	-2	2	31*	1	0	-3
COc1ccccc1NC(=O)CSc1nc(=O)n(CCN2CCOCC2)c2c1CCC2	-4	-3	-4	0	·	·
COc1ccc(S(=O)(=O)N(C)CC(=O)N2CCCCCC2)cc1	-7	-4	36*	1	-1	4
CCOc1ccc(C(=O)COC(=O)CN2C(=O)NC3(CCCCC3C)C2=O)cc1 (configuration not stated)	·	i	-1	-2	·	·
O=C(CCNC(=O)c1ccc([N+](=O)[O-])cc1)Nc1ccc(S(=O)(=O)N2CCOCC2)cc1	1	-2	0	-3	·	·
COc1ccccc1C(=O)NC(=O)COC(=O)C1(C)CC1(Cl)Cl (configuration not stated)	-9	1	18*	-5	-1	-5
COc1ccccc1C(=O)NNC(=O)C1CC=CCC1 (configuration not stated)	-1	-3	19*	-1	-1	1

Assay outcomes (PubChem BioAssay)
